From PubChem BioAssay come the findings set out here.

Assay [1] deals with TRPC4 beta (transient receptor potential cation channel C4), mouse. Briefly: activators of mouse TRPC4 channel, confirmation, cell-based, Fluo4 calcium, HEK293 TRPC4beta/mu-opioid, duplicates, 10 µM (AID 2426).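 On activation: percent rise of integrated ratio over buffer wells lacking compound which define 0%.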 The settings on record: Fluo4 calcium fluorescence, at 10 µM; hits give high values.
The test system of assay [2] is transient receptor potential cation channel C4 beta (TRPC4), mouse. The assay can be described thus: activators of mouse TRPC4 channel, confirmation, cell-based, second round, Fluo4, HEK293 TRPC4beta/mu-opioid, 1 µM (AID 2461;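 active means primary screen active and over 50% activation in each of two duplicate runs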;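 on activation: 0% = wells without test compound as baseline of integrated fluorescence ratio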). The settings on record: Fluo4 calcium fluorescence, at 1 µM; hits give high values.
Assay [3] relates to TRPC4 (transient receptor potential cation channel C4 beta), mouse. The assay can be described thus: positive allosteric modulators of mouse TRPC4, confirmation, cell-based, second round, Fluo-4, HEK293 TRPC4beta/mu-opioid, 1 µM (AID 2554;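 active means primary screen hit whose fluorescence ratio, in both repeats, exceeds the weak agonist control mean by 3 SD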). Conditions: DAMGO EC20, Fluo-4 calcium flux, at 1 µM; hits give high values.
Assay [4] relates to TRPC4 beta (transient receptor potential cation channel C4), mouse. The assay can be described thus: positive allosteric modulators of mouse TRPC4, confirmation, cell-based, Fluo-4, HEK293 TRPC4beta/mu-opioid (AID 2555;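 active means primary screen hit whose calcium fluorescence ratio, in both repeats, exceeds the weak agonist control mean by 3 SD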). Conditions: DAMGO EC20, Fluo-4 calcium flux, at 10 µM; hits give high values. (A change in cytosolic calcium serves as a functional read-out for many receptors and channels.)

Assay [5] addresses Short transient receptor potential channel 4 (Mus musculus) (UniProt Q9QUQ5). Briefly: inhibitors of mouse TRPC4 channel, confirmation, cell-based, Fluo4, HEK293 TRPC4beta/mu-opioid (AID 2636;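 active means calcium signal cut by more than 3 SD below the full-agonist control yet still positive, in both repeats and the earlier primary screen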). Conditions: DAMGO, Fluo4 calcium flux, at 10 µM; hits give high values.
The target is the same in assay [6]. The assay can be described thus: inhibitors of mouse TRPC4 channel, confirmation, cell-based, second round, Fluo4, HEK293 TRPC4beta/mu-opioid, 1 µM (AID 2637;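 active means calcium signal ratio cut to more than 3 SD under the fully stimulated control mean yet still positive, in both repeats and the primary screen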). The settings on record: Fluo4 calcium flux, DAMGO, at 1 µM; hits give high values.
The target is the same in assay [7]. Briefly: TRPC4 positive allosteric modulators, dose response, cell-based, HEK293 TRPC4/mu-opioid, Fluo-4 calcium, EC20 DAMGO (AID 434941;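 active means earlier screen potentiator hit that boosts the TRPC4 ion channel at some dose, with a dose response; inactive means no potentiation, no dose response, or not a prior hit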;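 further: calcium entry triggered by an EC20 dose of DAMGO at the co-expressed mu-opioid receptor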).
Assay [8] has the same target. The assay can be described thus: mouse TRPC4 channel inhibitors, dose response, cell-based, HEK293 TRPC4/mu-opioid, Fluo-4 calcium (AID 434942;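 active means primary screen inhibitor hit that blocks the TRPC4 channel at some tested dose, yielding a dose curve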).
Assay [9] has as its target Short transient receptor potential channel 6 (Mus musculus) (UniProt Q61143). Briefly: inhibition of mouse TRPC6 channel, confirmation, selectivity assay for TRPC4 inhibitor project, cell-based, HEK293, membrane potential dye, duplicate (AID 434948;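 active means active in primary screen and both duplicates, each dropping signal beyond three positive-control SD with fluorescence still positive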). The settings on record: HEK293 TRPC6, membrane potential dye fluorescence, at 10 µM, stimulated with maximal-effect acetylcholine; hits give high values.

Assay [10] shares this target. The assay can be described thus: activation of mouse TRPC6 channel, confirmation, selectivity assay for TRPC4 activator project, cell-based, HEK293, membrane potential dye, duplicate (AID 434950;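 active means membrane potential signal rise above negative control mean plus 3 SD in both duplicates, also active in the earlier TRPC4 screen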;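 on activation: 0% = buffer only wells and 100% = acetylcholine maximal-effect wells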). The settings on record: HEK293 TRPC6, membrane potential fluorescence, at 10 µM; hits give high values.
Assay [11] shares this target. The assay can be described thus: TRPC6 potentiation by TRPC4 potentiator hits, confirmation, selectivity assay for TRPC4 potentiator project, HEK293 cells, membrane potential dye, duplicate (AID 434952;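 active means compound raising the membrane signal above positive-control mean plus 3 SD in both repeats, and a primary screen hit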). Conditions: HEK293 TRPC6, membrane potential dye fluorescence, at 10 µM, maximal acetylcholine added after compound; hits give high values.
The target of assay [12] is Short transient receptor potential channel 4 (Mus musculus) (UniProt Q9QUQ5). The assay can be described thus: calcium flux activators in TRPC4/5HT1a cells, counter-screen for TRPC4 activator project, cell-based, second counter screen, HEK293 TRPC4/5HT1a, Fluo-4 (AID 434977;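 active means calcium signal rise above buffer-control mean plus 5 SD in both duplicates, and also a hit in the primary screen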;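 on activation: plate controls were assay buffer for no effect and maximal serotonin response for full effect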). Conditions: Fluo-4 calcium flux, at 10 µM; hits give high values.
Chain of Short transient receptor potential channel 4 (Mus musculus) (Q9QUQ5 whole entry, looked up): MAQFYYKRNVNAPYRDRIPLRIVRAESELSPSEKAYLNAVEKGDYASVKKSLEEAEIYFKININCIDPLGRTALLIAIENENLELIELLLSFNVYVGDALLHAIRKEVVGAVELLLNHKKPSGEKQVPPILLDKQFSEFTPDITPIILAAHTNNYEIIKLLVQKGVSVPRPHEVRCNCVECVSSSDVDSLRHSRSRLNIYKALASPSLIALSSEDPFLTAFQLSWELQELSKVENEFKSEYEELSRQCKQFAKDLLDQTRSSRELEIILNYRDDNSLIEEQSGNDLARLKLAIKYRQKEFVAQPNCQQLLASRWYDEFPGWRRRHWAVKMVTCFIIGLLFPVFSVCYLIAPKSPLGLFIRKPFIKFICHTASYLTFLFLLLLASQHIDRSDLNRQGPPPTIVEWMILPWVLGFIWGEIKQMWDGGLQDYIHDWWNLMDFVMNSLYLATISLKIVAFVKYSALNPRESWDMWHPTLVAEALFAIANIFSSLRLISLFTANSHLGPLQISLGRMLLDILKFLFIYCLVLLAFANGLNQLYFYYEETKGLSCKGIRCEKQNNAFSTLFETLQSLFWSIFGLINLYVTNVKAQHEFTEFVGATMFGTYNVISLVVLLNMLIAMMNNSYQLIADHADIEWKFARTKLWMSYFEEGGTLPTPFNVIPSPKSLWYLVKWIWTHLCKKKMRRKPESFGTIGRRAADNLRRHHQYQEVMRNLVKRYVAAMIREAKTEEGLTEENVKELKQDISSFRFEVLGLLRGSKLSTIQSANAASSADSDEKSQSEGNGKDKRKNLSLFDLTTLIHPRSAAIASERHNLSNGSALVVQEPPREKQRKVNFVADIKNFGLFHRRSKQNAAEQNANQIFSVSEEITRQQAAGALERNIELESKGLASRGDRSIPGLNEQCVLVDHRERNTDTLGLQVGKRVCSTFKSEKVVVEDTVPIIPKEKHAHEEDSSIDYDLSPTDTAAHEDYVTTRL
Assay [13] in a line: calcium flux inhibitors in TRPC4/5HT1a cells, confirmation, counter-screen for TRPC4 inhibitor project, cell-based, second counter screen, HEK293 TRPC4/5HT1a, Fluo-4 (AID 434978;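 active means primary screen active whose calcium signal fell more than 3 SD beyond the full-serotonin control mean in both duplicate plates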;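 further: serotonin given first at submaximal then at maximal dose after compound preincubation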). Conditions: Fluo-4 calcium flux, at 10 µM, serotonin added to trigger calcium flux; hits give high values.
The test system of assay [14] is TRPC4 (mouse), co-expressed with 5HT1a in HEK293. The assay can be described thus: calcium flux potentiators in TRPC4/5HT1a cells, confirmation, counter-screen for TRPC4 potentiator project, cell-based, second counter screen, HEK293 TRPC4/5HT1a, Fluo-4 (AID 434979;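 active means signal rise over 3 SD above mean of control wells given weak agonist, in both repeats and first screen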). Conditions: Fluo-4 calcium flux, at 10 µM, serotonin added at its EC20 dose; hits give high values.
Assay [15] is described as follows: calcium flux activation in mu-opioid HEK293 cells, confirmation, counter-screen for TRPC4 activator project, cell-based, HEK293 mu-opioid receptor line (AID 449723;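 active means hit in primary screen, with calcium signal over 5 SD above buffer well mean in both duplicates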;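 further: counter screen cells carry the mu-opioid receptor alone and lack TRPC4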). Conditions: Fluo-4 calcium fluorescence, at 10 µM; hits give high values.
Assay [16] in a line: calcium flux enhancement in mu-opioid HEK293 cells, confirmation, counter-screen for TRPC4 allosteric potentiator project, cell-based, HEK293 mu-opioid receptor line (AID 449724;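 active means calcium signal rise more than 3 SD above the low-dose agonist control mean, in both duplicate plates and the primary screen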;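 further: HEK293 cells carrying mu-opioid receptor only with no TRPC4 channel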). The settings on record: Fluo-4 calcium flux, at 10 µM, compound added before EC20 DAMGO stimulus; hits give high values.

For part of these data: Potency and affinity values are given separately. The source made the active and inactive calls.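 How the source made its calls, unless noted: active means fluorescence ratio normalized to control raised more than 50% in primary screen plus both repeat runs; inactive means the rest.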

Chain of Short transient receptor potential channel 6 (Mus musculus) (Q61143 whole entry, looked up): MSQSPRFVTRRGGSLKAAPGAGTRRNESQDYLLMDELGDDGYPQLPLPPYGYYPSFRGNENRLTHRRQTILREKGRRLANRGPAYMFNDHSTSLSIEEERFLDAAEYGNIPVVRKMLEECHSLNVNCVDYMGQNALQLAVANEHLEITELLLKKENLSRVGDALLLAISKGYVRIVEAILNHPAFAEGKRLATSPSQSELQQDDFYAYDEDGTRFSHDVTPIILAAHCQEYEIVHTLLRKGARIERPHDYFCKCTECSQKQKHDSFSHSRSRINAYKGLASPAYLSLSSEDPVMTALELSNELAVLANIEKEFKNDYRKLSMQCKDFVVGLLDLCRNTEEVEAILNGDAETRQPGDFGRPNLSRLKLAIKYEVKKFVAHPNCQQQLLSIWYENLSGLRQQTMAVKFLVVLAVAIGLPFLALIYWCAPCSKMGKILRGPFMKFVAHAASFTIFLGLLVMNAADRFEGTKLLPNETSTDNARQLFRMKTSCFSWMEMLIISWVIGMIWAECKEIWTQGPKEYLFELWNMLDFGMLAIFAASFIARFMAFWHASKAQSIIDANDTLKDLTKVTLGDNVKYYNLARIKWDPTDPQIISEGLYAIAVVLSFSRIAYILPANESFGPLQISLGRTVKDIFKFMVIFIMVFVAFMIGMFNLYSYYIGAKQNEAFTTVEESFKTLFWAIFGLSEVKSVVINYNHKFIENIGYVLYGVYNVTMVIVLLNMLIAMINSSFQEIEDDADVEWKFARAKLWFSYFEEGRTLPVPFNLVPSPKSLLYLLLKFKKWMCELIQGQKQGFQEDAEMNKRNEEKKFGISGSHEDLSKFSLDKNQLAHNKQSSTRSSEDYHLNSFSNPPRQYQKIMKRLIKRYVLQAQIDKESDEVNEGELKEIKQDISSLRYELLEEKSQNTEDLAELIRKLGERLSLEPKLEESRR

For the compound `COc1cc2c(cc1OC)C(C)N(C(=O)C(NC(=O)c1ccccc1)C(C)C)CC2` (stereo not given), the figures for the activation in assay [1] and in assay [10] were 130% (active) and 31% (active), respectively. Moreover, the result in assay [2], in assay [3], in assay [4], in [5], in assay [6] and in assay [7] was inactive. Moreover, the result in [8], in assay [9], in assay [11], in assay [12], in assay [13] and in assay [14] was inactive. For the same compound, the outcome in [15] and in assay [16] was inactive.

`CCCN(CCC)CCNC(=O)CCC(=O)Nc1ccc2nc(N3CCOCC3)cc(C)c2c1`: the activation is 99% (active) in [1], 67% (active) in assay [2] and 35.6% (active) in [12]. Moreover, the result in assay [3], in assay [4], in [5], in [6], in assay [7] and in assay [8] was inactive. Also, the call in assay [9], in assay [10], in [11], in [13], in assay [14] and in [15] was inactive. For the same compound, the result in assay [16] was inactive.

Turning to `Cc1ccccc1NC(=S)NCC(c1cccnc1)N(C)C` (stereo not given), the figures for the activation in assay [1], in assay [2] and in assay [10] were 112% (active), 111% (active) and 32% (active), respectively. For the same compound, the outcome in assay [3], in assay [4], in assay [5], in assay [6], in [7] and in assay [8] was inactive. Also, the call in assay [9], in [11], in assay [12], in assay [13], in assay [14] and in assay [15] was inactive. Moreover, the outcome in assay [16] was inactive.

For `O=C(CCCCn1c(=O)[nH]c2ccccc2c1=O)NC1CCN(Cc2ccccc2)CC1`, the result in assay [1], in [2], in assay [3], in assay [4], in assay [5] and in assay [6] was inactive. The outcome in assay [7], in assay [8], in assay [9], in assay [11], in assay [12] and in assay [13] was inactive. Further, the result in assay [14], in assay [15] and in assay [16] was inactive. In [10], the activation was 35% (active).

As to `CC1(C(=O)NC(=S)NNC(=O)c2ccncc2)CCCCC1`, the results for the activation in assay [1] and in assay [12] were 197% (active) and 101% (active), respectively. Also, the outcome in assay [2], in assay [3], in assay [4], in assay [5], in assay [6] and in assay [7] was inactive. Moreover, the outcome in [8], in assay [9], in assay [10], in [11], in [13] and in assay [14] was inactive. For the same compound, the outcome in [15] and in assay [16] was inactive.

With `S=C(NCCc1cnc[nH]1)NC1CCCC1`, the activation is 220% (active) in assay [1], 135% (active) in assay [2] and 79.6% (active) in assay [12]. Moreover, the outcome in [3], in assay [4], in assay [5], in [6], in [7] and in [8] was inactive. For the same compound, the call in assay [9], in assay [10], in [11], in assay [13], in [14] and in [15] was inactive. The result in assay [16] was inactive.

Take `CC(C)(C)C(=O)/C=c1\s/c(=C\c2ccc(-c3ccc([N+](=O)[O-])cc3)o2)c(=O)n1CC(=O)NC(N)=O`: the activation was 63% (active) in [1]; 534% (active) in assay [10]; 30% (active) in assay [12]; 68.5% (active) in assay [15]; 1220% (active) in assay [16]. In addition, the result in assay [2], in [3], in [5], in [6], in [7] and in [8] was inactive. For the same compound, the compound was classed as inactive in assay [9] and in assay [13]. The potentiation in [4] was 36% (active); in assay [14], 14% (active). Moreover, in [11], the potentiation, percent of control is 436% (active).

As for `CCN1CCCC1CNC(=O)c1cc2c(OC)cccc2[nH]1` (stereo not given), the activation was 136% (active) in [1] and 36.5% (active) in assay [10]. Moreover, the outcome in [2], in [3], in assay [4], in assay [5], in [6] and in [7] was inactive. The outcome in [8], in [9], in assay [11], in assay [12], in assay [13] and in assay [14] was inactive. Also, the result in assay [15] and in assay [16] was inactive.

`COCC1CCN(Cc2cn(-c3ccccc3F)nc2-c2cc(C)sc2C)CC1`: the activation in assay [1] is 95% (active); in assay [10] it was 69.5% (active). The outcome in [2], in [3], in assay [4], in [5], in assay [6] and in [7] was inactive. Further, the outcome in assay [8], in assay [9], in [11], in [12], in assay [13] and in assay [14] was inactive. Further, the result in assay [15] and in [16] was inactive.

`O=C(Nc1ccncc1)c1ccc(Cl)c(S(=O)(=O)N2CCc3ccccc32)c1`: the values for the activation in assay [1] and in assay [12] were 108% (active) and 17.7% (active), respectively. Further, the outcome in assay [2], in assay [3], in assay [4], in [5], in assay [6] and in assay [7] was inactive. The result in [8], in assay [9], in assay [10], in assay [11], in assay [13] and in [14] was inactive. Moreover, the result in assay [15] and in [16] was inactive.

`COCCn1nnnc1C(c1cc2ccc(OC)cc2[nH]c1=O)N1CCN(C2CCCCC2)CC1` (stereo not given): the activation in [1] is 133% (active); in [10], 37.5% (active); in assay [12] it was 13.6% (active). The result in assay [2], in assay [3], in [4], in assay [5], in assay [6] and in assay [7] was inactive. The outcome in assay [8], in assay [9], in [11], in assay [13], in assay [14] and in assay [15] was inactive. Moreover, the outcome in assay [16] was inactive.

`COc1cccc(C(=O)OC2CCCN(C)C2)c1` (stereo not given): the activation in assay [1] was 135% (active); in assay [2], 85% (active); in assay [10], 43% (active); in [12], 48.9% (active). For the same compound, the outcome in assay [3], in [4], in [5], in assay [6], in assay [7] and in [8] was inactive. For the same compound, the call in [9], in [11], in assay [13], in assay [14], in assay [15] and in assay [16] was inactive.

On to `Cc1ccc(-c2nn(-c3cccc(F)c3)cc2CNCc2cccnc2)o1`, for which the activation in assay [1] is 100% (active). Moreover, the outcome in assay [2], in [3], in assay [4], in assay [5], in assay [6] and in [7] was inactive. Besides, the result in assay [8], in assay [9], in [10], in assay [11], in assay [12] and in [13] was inactive. In addition, the result in [14], in [15] and in assay [16] was inactive.

For the compound `COc1ccc(C(=O)C2CCCN(C3Cc4ccccc4C3)C2)cc1OC` (stereo not given), the activation in assay [1] is 128% (active); in assay [10], 81.5% (active); in assay [12], 110% (active). For the same compound, the result in assay [2], in assay [3], in assay [4], in assay [5], in assay [6] and in assay [7] was inactive. Also, the outcome in assay [8], in [9], in assay [11], in assay [13], in assay [14] and in [15] was inactive. In addition, the outcome in [16] was inactive.

As to `CC(=O)NC(CC(=O)NCC(c1ccco1)N(C)C)c1ccccc1` (stereo not given), the activation in assay [1] was 98% (active); in assay [2], 78% (active). In addition, the outcome in [3], in [4], in [5], in [6], in assay [7] and in assay [8] was inactive. Moreover, the result in assay [9], in assay [10], in [11], in assay [12], in assay [13] and in assay [14] was inactive. In addition, the outcome in assay [15] and in [16] was inactive.
